The supplement of paper PMC6555819

How the values were obtained:
Assay in all cases: PBM binding z-score (relative to random genomic background probes); higher = stronger binding; sequences stand for … in GC…GCGATTGACAGCGTAGAATGAAGG
[1] = system: PPARg:RXRa DBDmut IVT, anti-RXR (DBD mutation: RXRa K156A/R161A, NR concentration 270 nM, RXRa partner concentration 90 nM)
Procedure, shortened: (§1)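 For binding z-scores, the reference was random background probes on custom Agilent 4×180K protein-binding microarrays. These arrays were incubated 1 h with ligand-free nuclear receptor dimers in PBS pH 7.4, 2% milk, 0.02% Triton X-100, 1 mM DTT, 0.2 mg/mL BSA and 0.4 mg/ml salmon testes DNA. Fluorescence was scanned after antibody detection of each partner (one per run) and regression-normalized.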

[2] = system: PPARg:RXRa IVT, anti-PPARg (NR concentration 270 nM, RXRa partner concentration 90 nM)
Procedure, shortened: as §1

[3] = system: PPARg DBDmut:RXRa IVT, anti-PPARg (DBD mutation: PPARg1 K132A/R137A, NR concentration 270 nM, RXRa partner concentration 90 nM)
Procedure, shortened: as §1

[4] = system: PPARg DBDmut IVT, anti-PPARg (DBD mutation: PPARg1 K132A/R137A, NR concentration 270 nM)
Procedure, shortened: as §1

[5] = system: PPARg homodimer (NR concentration 180 nM)
Procedure, shortened: as §1

[6] = system: PXR:RXRa (NR concentration 270 nM, RXRa partner concentration 90 nM)
Procedure, shortened: as §1

[7] = system: PXR homodimer (NR concentration 270 nM)
Procedure, shortened: as §1

[8] = system: RARa:RXR (NR concentration 270 nM, RXRa partner concentration 90 nM)
Procedure, shortened: as §1

[9] = system: RARa homodimer (NR concentration 270 nM)
Procedure, shortened: as §1

[10] = system: RARb:RXRa (NR concentration 270 nM, RXRa partner concentration 90 nM)
Procedure, shortened: as §1

Work on CGTCAAAGTTCAAGGAAACGTAACAGAAAGCAGC yielded a PBM binding z-score [1] of 0.0711, a PBM binding z-score [2] of 1.12 and a PBM binding z-score [3] of 0.307. The PBM binding z-score [4] was 1.1, the PBM binding z-score [5] was 1.84 and the PBM binding z-score [6] was 3.45. It also gave a PBM binding z-score [7] of 1.73, a PBM binding z-score [8] of 2.73 and a PBM binding z-score [9] of 1.33. For the same sequence, the PBM binding z-score [10] was 5.
ATCTCGAGGTAACCAAGTTCAGTGAATGCCGAAC gave a PBM binding z-score [1] of 0.433, a PBM binding z-score [2] of 1.72 and a PBM binding z-score [3] of 0.594. The PBM binding z-score [4] was 0.0274, the PBM binding z-score [5] was -0.0303 and the PBM binding z-score [6] was 3.06. It also gave a PBM binding z-score [7] of 2.57, a PBM binding z-score [8] of 1.04 and a PBM binding z-score [9] of -0.305. The PBM binding z-score [10] was 1.5.
CAAACTCGGTCAAGGTCAAAGTCGGTTTGTGCCA showed a PBM binding z-score [1] of 4.82, a PBM binding z-score [2] of 4.77 and a PBM binding z-score [3] of 1.56. It also gave a PBM binding z-score [4] of 0.439, a PBM binding z-score [5] of 3.17 and a PBM binding z-score [6] of 4.98. For the same sequence, the PBM binding z-score [7] was 2.66, the PBM binding z-score [8] was 4.81 and the PBM binding z-score [9] was 1.43. It also gave a PBM binding z-score [10] of 4.49.
For GCTGCTAGGTCAACTAATGGTCAGCTAAAGCTCG, the PBM binding z-score [1] was 4.24, the PBM binding z-score [2] was 3.84 and the PBM binding z-score [3] was -0.334. The PBM binding z-score [4] was -0.784, the PBM binding z-score [5] was 1.66 and the PBM binding z-score [6] was 1.37. The PBM binding z-score [7] was -0.568, the PBM binding z-score [8] was 2.35 and the PBM binding z-score [9] was -0.116. The PBM binding z-score [10] was 4.03.
TCATATAGGTAAAGGTGCAAGTCGAACGATATGA was tested, and the PBM binding z-score [1] was 3.53, the PBM binding z-score [2] was 3.68 and the PBM binding z-score [3] was 0.688. It also gave a PBM binding z-score [4] of 1.15, a PBM binding z-score [5] of 0.555 and a PBM binding z-score [6] of 0.241. The PBM binding z-score [7] was 0.116, the PBM binding z-score [8] was 0.949 and the PBM binding z-score [9] was 0.796. For the same sequence, the PBM binding z-score [10] was 0.566.
For CGTCCAAGGTCATAGGACGTCAGTGAAGACAGAT, the PBM binding z-score [1] was 2.61, the PBM binding z-score [2] was 3.41 and the PBM binding z-score [3] was 0.547. It also gave a PBM binding z-score [4] of 0.692, a PBM binding z-score [5] of 1.99 and a PBM binding z-score [6] of 4.09. The PBM binding z-score [7] was 1.1, the PBM binding z-score [8] was 4.61 and the PBM binding z-score [9] was 1.29. For the same sequence, the PBM binding z-score [10] was 4.77.
For TGTCAAAGTTCAATGGTAACGTAAGTATCCACAC, the PBM binding z-score [1] was -0.339, the PBM binding z-score [2] was 3.53 and the PBM binding z-score [3] was 0.89. For the same sequence, the PBM binding z-score [4] was 1.61, the PBM binding z-score [5] was 2.42 and the PBM binding z-score [6] was 3.89. For the same sequence, the PBM binding z-score [7] was 2.86, the PBM binding z-score [8] was 2.38 and the PBM binding z-score [9] was 1.11. The PBM binding z-score [10] was 4.58.
AGAATGAGGTTAGGATCAGGGAAACAGAATACAT gave a PBM binding z-score [1] of 1.28, a PBM binding z-score [2] of 1.5 and a PBM binding z-score [3] of 1.12. It also gave a PBM binding z-score [4] of 0.953, a PBM binding z-score [5] of 1.27 and a PBM binding z-score [6] of 0.668. It also gave a PBM binding z-score [7] of 0.603, a PBM binding z-score [8] of 0.932 and a PBM binding z-score [9] of 1.08. The PBM binding z-score [10] was 1.37.
ATATGTACGTTATCGGGTCATTCAGTTTGCGCAT showed a PBM binding z-score [1] of 1.03, a PBM binding z-score [2] of 2.37 and a PBM binding z-score [3] of 1.71. For the same sequence, the PBM binding z-score [4] was 1.76, the PBM binding z-score [5] was 1.32 and the PBM binding z-score [6] was 3.32. It also gave a PBM binding z-score [7] of 7.47, a PBM binding z-score [8] of 3.02 and a PBM binding z-score [9] of 0.585. The PBM binding z-score [10] was 1.93.
AGTCAAAGTTCAGGACGAGGAAACGTAAAGCACG gave a PBM binding z-score [1] of -0.351, a PBM binding z-score [2] of 1.46 and a PBM binding z-score [3] of 0.63. For the same sequence, the PBM binding z-score [4] was 0.55, the PBM binding z-score [5] was 1.71 and the PBM binding z-score [6] was 2.42. It also gave a PBM binding z-score [7] of 0.845, a PBM binding z-score [8] of 2.26 and a PBM binding z-score [9] of -0.0138. The PBM binding z-score [10] was 4.25.
TCTATTAGTTGAAGGGCGACCGACGAGTCCGTTT showed a PBM binding z-score [1] of 2.51, a PBM binding z-score [2] of 0.299 and a PBM binding z-score [3] of 0.865. For the same sequence, the PBM binding z-score [4] was 1.2, the PBM binding z-score [5] was 0.852 and the PBM binding z-score [6] was 0.655. It also gave a PBM binding z-score [7] of 0.886, a PBM binding z-score [8] of 0.0781 and a PBM binding z-score [9] of 0.844. The PBM binding z-score [10] was 0.714.
Work on TCATATAGGTAATACAGTTGAAAGTCGGCATCTA yielded a PBM binding z-score [1] of 4.07, a PBM binding z-score [2] of 2.33 and a PBM binding z-score [3] of 1.55. The PBM binding z-score [4] was 1.26, the PBM binding z-score [5] was 1.26 and the PBM binding z-score [6] was 1.11. The PBM binding z-score [7] was 0.75, the PBM binding z-score [8] was 1.51 and the PBM binding z-score [9] was 2.05. The PBM binding z-score [10] was 0.685.
